From PubChem BioAssay AID1159580 (chemical genetic matrix, 2015)
Several values for one entry are separate records, joined by “and”; a condition that tells them apart may be missing. Equal values may be shown once. Out of some 5,500 compounds screened, about 2,000 (36%) were called active. Roughly 18% stayed inconclusive and do not appear here. No stated cut-off is given here; in the data, active means normalized growth mostly below about 0.91 (no sharp cut-off); inconclusive means no clear call, values can overlap the other calls; inactive means mostly above about 0.92. This is one part of the list.

Assay: chemical genetic growth profiling, strain panel (AID 1159580);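 further: tested at 20 µM; growth read once vehicle control cultures reached saturation at 30 °C; 1 = growth at the plate median or of vehicle wells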
Conditions: S. cerevisiae deletion strains, growth OD

Measured: normalized growth

COc1ccc(-c2cc(=O)c3c(OC(C)=O)cc(OC(C)=O)cc3o2)cc1
inactive: locus YAL013W, strain DEP1, stronger effect = lower value 0.955 | locus YAL021C, strain ccr4, stronger effect = lower value 0.947 | locus YAL026C, strain drs2, stronger effect = lower value 1.01 | locus YAL030W, strain snc1, stronger effect = lower value 0.99 | locus YBL061C, strain skt5, stronger effect = lower value 0.974 | locus YBR009C, strain hhf1, stronger effect = lower value 0.972 | locus YBR021W, strain FUR4, stronger effect = lower value 0.916 | locus YBR023C, strain chs3, stronger effect = lower value 0.972 | locus YBR171W, strain sec66, stronger effect = lower value 0.996 | locus YBR229C, strain ROT2, stronger effect = lower value 0.982 | locus YBR231C, strain swc5, stronger effect = lower value 0.922 | locus YBR279W, strain paf1, stronger effect = lower value 0.988 | locus YCL011C, strain gbp2, stronger effect = lower value 0.989 | locus YCL016C, strain dcc1, stronger effect = lower value 0.991 | locus YCL029C, strain bik1, stronger effect = lower value 0.958 | locus YCL061C, strain MRC1, stronger effect = lower value 0.989 | locus YCL069W, strain vba3, stronger effect = lower value 0.983 | locus YCR088W, strain abp1, stronger effect = lower value 0.996 | locus YDL005C, strain med2, stronger effect = lower value 0.991 | locus YDL035C, strain GPR1, stronger effect = lower value 0.975 | locus YDL040C, strain nat1, stronger effect = lower value 0.986 | locus YDL074C, strain BRE1, stronger effect = lower value 0.861 | locus YDL101C, strain DUN1, stronger effect = lower value 0.958 | locus YDL134C, strain PPH21, stronger effect = lower value 0.956 | locus YDL185W, strain tfp1, stronger effect = lower value 0.93 | locus YDL192W, strain arf1, stronger effect = lower value 0.965 | locus YDR001C, strain nth1, stronger effect = lower value 0.987 | locus YDR069C, strain doa4, stronger effect = lower value 0.981 | locus YDR101C, strain arx1, stronger effect = lower value 1 | locus YDR137W, strain rgp1, stronger effect = lower value 0.934 | locus YDR150W, strain NUM1, stronger effect = lower value 0.976 | locus YDR159W, strain sac3, stronger effect = lower value 0.974 | locus YDR162C, strain NBP2, stronger effect = lower value 0.948 | locus YDR195W, strain ref2 1 | locus YDR297W, strain sur2, stronger effect = lower value 0.98 | locus YDR318W, strain mcm21, stronger effect = lower value 0.936 | locus YDR334W, strain swr1, stronger effect = lower value 0.987 | locus YDR335W, strain msn5, stronger effect = lower value 0.995 | locus YDR388W, stronger effect = lower value 0.973 | locus YDR502C, strain sam2, stronger effect = lower value 0.94 | locus YEL003W, strain gim4, stronger effect = lower value 0.968 | locus YEL037C, strain rad23, stronger effect = lower value 1 | locus YEL061C, strain CIN8 (second series), stronger effect = lower value 0.991 | locus YEL061C, strain CIN8, stronger effect = lower value 0.982 | locus YER015W, strain faa2, stronger effect = lower value 0.97 | locus YER016W, strain bim1, stronger effect = lower value 0.991 | locus YER110C, stronger effect = lower value 0.95 | locus YER111C, strain swi4, stronger effect = lower value 1 | locus YER155C, strain BEM2, stronger effect = lower value 0.942 | locus YER167W, strain BCK2, stronger effect = lower value 0.993 | locus YFR010W, strain ubp6, stronger effect = lower value 1 | locus YGL078C, strain dbp3, stronger effect = lower value 0.961 | locus YGL086W, strain mad1, stronger effect = lower value 0.976 | locus YGL167C, strain pmr1, stronger effect = lower value 0.992 | locus YGL173C, strain kem1, stronger effect = lower value 0.982 | locus YGL227W, strain vid30, stronger effect = lower value 0.98 | locus YGL240W, strain doc1, stronger effect = lower value 0.985 | locus YGL248W, strain PDE1, stronger effect = lower value 0.935 | locus YGL253W, strain hxk2, stronger effect = lower value 0.97 | locus YGR135W, strain pre9, stronger effect = lower value 0.905 | locus YGR252W, strain gcn5, stronger effect = lower value 0.86 | locus YHR013C, strain ard1, stronger effect = lower value 0.968 | locus YHR027C, strain rpn1, stronger effect = lower value 0.991 | locus YHR030C, strain SLT2, stronger effect = lower value 0.972 and 0.893 | locus YHR079C, strain IRE1 (second series), stronger effect = lower value 0.972 | locus YHR079C, strain IRE1, stronger effect = lower value 0.864 | locus YHR094C, strain hxt1, stronger effect = lower value 0.97 | locus YHR129C, strain ARP1, stronger effect = lower value 0.938 | locus YHR142W, strain chs7, stronger effect = lower value 0.951 | locus YHR200W, strain rpn10, stronger effect = lower value 0.959 | locus YIL066C, strain RNR3, stronger effect = lower value 0.994 | locus YIL073C, strain SPO22, stronger effect = lower value 0.852 | locus YIL125W, strain kgd1, stronger effect = lower value 0.991 | locus YIR030C, strain dcg1, stronger effect = lower value 0.955 | locus YJL092W, strain hpr5, stronger effect = lower value 1 | locus YJL095W, strain BCK1 (second series), stronger effect = lower value 0.992 | locus YJL115W, strain asf1, stronger effect = lower value 0.989 | locus YJL129C, strain trk1, stronger effect = lower value 0.937 | locus YJL134W, strain LCB3, stronger effect = lower value 0.979 | locus YJL154C, strain vps35, stronger effect = lower value 0.997 | locus YJL164C, strain tpk1, stronger effect = lower value 0.98 | locus YJL166W, strain qcr8, stronger effect = lower value 0.953 | locus YJL168C, strain set2, stronger effect = lower value 0.97 | locus YJL187C, strain SWE1 (second series), stronger effect = lower value 0.927 | locus YJL187C, strain SWE1, stronger effect = lower value 1.01 | locus YJR043C, strain POL32, stronger effect = lower value 0.974
active: locus YDR392W, strain spt3, stronger effect = lower value 0.646 | locus YER155C, strain BEM2 (second series), stronger effect = lower value 0.846
0.884 (inactive) and 0.878 (active): locus YJL095W, strain BCK1, stronger effect = lower value
